Values without a mark were called inactive. The rule behind the calls is not given here.

In this experiment the target is Pantothenate synthetase (Mycobacterium tuberculosis (strain ATCC 25618 / H37Rv)) (UniProt P9WIL5). Description: Recombinant Mtb pantothenate synthetase (PanC) inhibitors, coupled enzyme, confirmatory (AID 375).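 Note: 0% = full reaction with vehicle and 100% = no enzyme background.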 The conditions noted are these: coupled enzyme assay; at 10 µM, active compounds read high.
Sequence of Pantothenate synthetase (Mycobacterium tuberculosis (strain ATCC 25618 / H37Rv)) (P9WIL5 whole entry, looked up): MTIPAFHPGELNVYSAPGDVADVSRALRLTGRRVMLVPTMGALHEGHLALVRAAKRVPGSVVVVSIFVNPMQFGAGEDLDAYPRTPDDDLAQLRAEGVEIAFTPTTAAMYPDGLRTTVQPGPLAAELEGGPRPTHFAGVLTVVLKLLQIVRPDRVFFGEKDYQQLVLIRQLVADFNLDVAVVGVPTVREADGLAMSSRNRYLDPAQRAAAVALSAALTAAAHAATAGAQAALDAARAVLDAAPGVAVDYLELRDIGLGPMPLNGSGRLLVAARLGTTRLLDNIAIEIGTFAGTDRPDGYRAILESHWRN

Turning to `C#CCNc1c(C)c(C)nc2ncnn12`, the inhibition was 4%.
For `O=C(CSc1nnc(NC(=O)C2CCC2)s1)NC1CC1` the value was 0%; for `CC(C)N(O)C(=O)NC(C)(C)C`, 6%; for `CSc1nnc(-c2ccc(NC(=O)CCc3ccccc3)cc2)n1C`, 0%.
For `COc1cccc(OCCn2ccnc2)c1`, the inhibition is 4%.
With `O=C(OCCCN1C(=O)c2ccccc2C1=O)c1ccco1`, the inhibition was 2%.
Under `CN(C(=O)CSc1nc2c(c(=O)[nH]1)CCCC2)C1CCCCC1` stands 0%.
Under `Cc1c(CCC#N)c(N2CCN(C3CCCCC3)CC2)n2c(nc3ccccc32)c1C#N` stands 3%; under `COc1ccccc1N1CCN(C(=O)c2cc(C3CC3)on2)CC1`, 3%; under `CC(C)OC(=O)CN1C(=O)C(C)(C)Oc2ccc(C(=O)NC3CC3)cc21`, 0%.
For `CCN(CC)C(=O)Cn1ncc2c1-c1ccccc1OC2` the value was 0%.
On to `COc1ccccc1N(CC(=O)NC1CCCC1)C(=O)CCC(=O)Nc1cc(C)on1`, for which the inhibition was 0%.
Under `Cc1ccc2nc(NCCCN3CCOCC3)c(C=NCCCN3CCOCC3)c(=O)n2c1` stands 0%.
Under `Cc1ccc(S(=O)(=O)C(C#N)c2nc3ccccc3nc2N2CCCCC2)cc1` (stereo not drawn) stands 2%.
For `O=C(c1cccnc1NCc1ccccc1)N1CCOCC1` the value was 0%; for `Cn1cnnc1Sc1nc2c(c(=O)n(C)c(=O)n2C)n1C`, 0%.
Turning to `COC(=O)C1=C(CSCc2ccco2)NC(=O)NC1c1cc(C)ccc1C` (stereo not drawn), the inhibition was 3%.
Under `O=C(NCCCN1CCCC1=O)c1ccc2c(c1)NC(=O)C(N1CCOCC1)S2` (stereo not drawn) stands 2%; under `Cc1cc(NC(=O)c2cc3ccccc3o2)cc(C)c1OCC(=O)N1CCOCC1`, 0%; under `CCN(CC)CCNC(=O)C1CCN(S(=O)(=O)N2CCCCC2)CC1`, 0%.
For `CCOC(=O)N1CCC(NC(=O)c2ccc(OC)c(CN3CC(=O)N4CCCC4C3=O)c2)CC1` (stereo not drawn) the value was 0%.
For `Cc1nc2sc(C(c3ccccc3)N3CCN(c4ccccc4F)CC3)c(O)n2n1` (stereo not drawn), the inhibition was 0%.
Under `CSc1ccc(S(=O)(=O)Nc2cccc(F)c2)cc1` stands 0%; under `O=C(NCC(c1cccnc1)N1CCN(c2ccc(F)cc2)CC1)OCc1ccccc1` (stereo not drawn), 0%; under `CC(=O)Nc1ccc(S(=O)(=O)CCC#N)cc1`, 5%.
For `COc1ccc(-n2nnnc2-c2cccc(OC)c2)cc1` the value was 0%; for `O=C(C1=C(O)C(=O)N(c2ncccn2)C1c1cccc(Cl)c1)c1ccco1` (stereo not drawn), 0%; for `Cn1c(SCc2nc3ccccc3c(=O)[nH]2)nnc1-c1ccco1`, 13%.
Under `COc1ccc(Cl)cc1NC(=O)CCN1CCN(c2ccccc2C)CC1` stands 0%; under `CCOC(=O)c1sc2nc3c(cc2c1N)COC(C)(C)C3`, 12%; under `CCn1c(=O)cc(SCC(=O)NCCN2CCN(Cc3ccccc3)CC2)c2ccccc21`, 0%.
`COC(=O)c1c(C#N)c(N)nc2c1CCC2`: the inhibition is 7%.
Under `Cc1cccc(C2CC(c3ccccc3)Nc3nc(N)nn32)c1` (stereo not drawn) stands 0%.
For `Clc1ccc(CSc2nnc(Cn3cnc4ccccc43)o2)cc1` the value was 0%; for `Cc1cnn(Cc2ccccc2)c1N`, 3%.
For `O=C(Nc1ccncc1)C1c2ccccc2Oc2ccccc21` the value was 0%; for `Cc1ccc(-c2nn(C)c(=O)c3ccccc23)cc1S(=O)(=O)N1CCOCC1`, 9%; for `O=C(Nc1cccc2ccccc12)c1ccc(Br)o1`, 0%.
As for `Cc1nnc(SCC(=O)Nc2ccc(Br)cn2)[nH]c1=O`, the inhibition was 1%.
`CN1CCc2nc(SCCOc3ccccc3)c(C#N)cc2C1`: the inhibition is 0%.
Under `CCOc1cc(CN2CCN(C(=O)c3ccco3)CC2)ccc1OC` stands 9%; under `Cc1oc2c(CN3CCCC3)c(O)ccc2c(=O)c1-c1ccccc1`, 0%; under `COc1ccc(CC(=O)Nc2c3c(nn2-c2cccc(Cl)c2)CS(=O)C3)cc1` (stereo not drawn), 7%.
Under `COC(=O)c1[nH]c2c(c1C)C(=O)CC(c1cccs1)C2` (stereo not drawn) stands 3%; under `Oc1cc(NCc2cccnc2)ccc1-c1nc2ccccc2o1`, 0%.
For `CCN=C1SC(CC(=O)Nc2ccccc2)C(=O)N1CC` (stereo not drawn) the value was 5%.
Take `Cc1ccc(Cn2c(CN3CCOCC3)nc3c2c(=O)n(C)c(=O)n3C)cc1`: the inhibition is 0%.
Under `CCCCC[C@H](O)/C=C/[C@H]1C=CC(=O)[C@@H]1C/C=C\CCCC(=O)O` stands 0%; under `O=C1CCCC2=C1C(c1ccsc1)CC(=O)N2c1ccccc1` (stereo not drawn), 0%; under `O=C(c1ccc2ccccc2n1)N1CCN(c2ccccc2)CC1`, 0%.
Under `CC(C)OC(=O)CSc1nnc(-c2cccnc2)n1Cc1ccccc1` stands 3%; under `COc1ccc(N2CCN(C(=O)CSc3nnc(Cn4nnc5ccccc54)n3C)CC2)cc1`, 0%; under `CCOC(=O)N1CCN(CC(O)COc2ccccc2C(C)CC)CC1` (stereo not drawn), 7%.
Take `CCN1CCN(c2nc3c(C)cccn3c(=O)c2/C=C(\C#N)S(=O)(=O)c2ccccc2)CC1`: the inhibition was 0%.
Under `O=S(=O)(NCc1cccnc1)c1cccc2nsnc12` stands 12%; under `O=C(CN1CCN(Cc2ccccc2F)C1=O)NCc1cccnc1`, 0%.
Under `CCCCNS(=O)(=O)c1ccc(OC)c2ncccc12` stands 3%; under `CC1=C(C(=O)OC2CCCCC2)C(c2cccnc2)n2ncnc2N1` (stereo not drawn), 0%; under `Cn1c(C(=O)N2CCCC(C(=O)NCCCc3ccccc3)C2)cc2sccc21` (stereo not drawn), 0%.
Under `CCN(CC)S(=O)(=O)c1ccc(C(=O)N2CCN=C2SCc2cccnc2)cc1` stands 0%; under `COc1ccccc1N1CCN(C(=O)C2CC=CCC2C(=O)O)CC1` (stereo not drawn), 14%; under `COc1ccc(CN2C(=O)c3ccccc3C2C(=O)NC2CCCC2)c(OC)c1` (stereo not drawn), 0%.
Turning to `CC(=O)c1c(NCCc2ccccc2)cc(C)oc1=O`, the inhibition is 0%.
Take `COC(=O)c1ccc(CNC(=O)COc2ccccc2Br)o1`: the inhibition is 5%.
Consider `CS(=O)(=O)N1CCCC(C(=O)NCCCN2CCC(Cc3ccccc3)CC2)C1` (stereo not drawn), for which the inhibition was 0%.
In the case of `Cc1nc2sc(C(c3cccs3)N3CC(C)CC(C)C3)c(O)n2n1` (stereo not drawn), the inhibition is 0%.
For the compound `C=CCSc1n[nH]c(-c2ccc(OC)cc2)n1`, the inhibition is 0%.
For `CC(c1ccco1)N(Cc1ccco1)C(=O)Nc1ccccc1` (stereo not drawn) the value was 0%; for `O=S(=O)(c1ccc(N2CCN(c3ccc(F)cc3)CC2)cc1)N1CCCC1`, 0%.
Under `COCCCn1c(=N)c(C(=O)NCC2CCCO2)cc2c(=O)n3cccc(C)c3nc21` (stereo not drawn) stands 0%; under `COc1ccc(S(=O)(=O)N2CCN(c3ccc(C)cc3C)CC2)cc1OC`, 3%.
As to `COC(=O)Cn1cc(C(=O)c2cccs2)c2ccccc21`, the inhibition was 0%.
Under `O=S(=O)(NC1CCCC1)c1ccc(S(=O)(=O)N2CCc3ccccc32)cc1` stands 0%.
For `Cn1ccnc1C(O)c1ccco1` (stereo not drawn) the value was 3%.
For `CCOC(=O)c1cccnc1SCC(=O)NC(C)CC` (stereo not drawn) the value was 0%; for `CSc1ccc2c(c1)N(CCC1CCCCN1C)c1ccccc1S2` (stereo not drawn), 11%; for `CCOC(=O)C1(c2ccccc2)NC(c2ccc(N(C)C)cc2)C2C(=O)N(C)C(=O)C21` (stereo not drawn), 0%.
Regarding `Cc1cccn2c(=O)c3cc(C#N)c(=NC(=O)c4cccnc4)n(CC4CCCO4)c3nc12` (stereo not drawn), the inhibition was 0%.
Under `CCOc1ccc2cc(C#N)c(SCC(=O)N3CCCC3)nc2c1` stands 0%; under `Cc1cc(NC(=O)CSc2ccc3nnc(-c4cccc(F)c4)n3n2)no1`, 0%; under `CC(C)COc1ccc(C2NC(=O)NC2=O)cc1` (stereo not drawn), 0%.
Under `O=C(c1nc2n(n1)C(c1ccc(Cl)cc1)C=C(c1ccccc1)N2)N1CCOCC1` (stereo not drawn) stands 0%; under `O=C(NCc1cccnc1)c1ccccc1Br`, 7%; under `Cc1[nH]nc2c1C(C1CC=CCC1)C(C#N)=C(N)O2` (stereo not drawn), 3%.
For `CCOc1ccc(OCc2cccc(C(=O)N3CCCC3)c2)cc1` the value was 6%; for `CC(C)Cc1nc2oc3c(N4CCN(CCO)CC4)ncnc3c2c2c1CCCC2`, 0%.
Regarding `CCOc1ccccc1CN(Cc1ccco1)S(=O)(=O)c1ccc(-n2cnnn2)c(OC)c1`, the inhibition is 8%.
Under `Cc1cccc2cc(COC(=O)C(C)(C)C)c(=O)[nH]c12` stands 0%.
Take `Cc1cc(-c2ccccc2)nc2cc(C(=O)NCCCn3ccnc3)nn12`: the inhibition was 7%.
Under `Cc1nc(SCC(=O)NCc2ccco2)c2c(C)c(C)sc2n1` stands 5%; under `CC(C)C(OC(=O)c1ccco1)C(=O)NCc1ccccc1` (stereo not drawn), 5%; under `Cc1cc(C)n2cc(CSc3nnnn3-c3ccc(Cl)cc3)nc2n1`, 0%.
As for `CN1CCN(c2nc3c(c(=O)[nH]c(=O)n3C)n2CCOc2ccccc2)CC1`, the inhibition is 0%.
With `CC1=C(C(=O)OC(C)C)C(c2ccccn2)n2ncnc2N1` (stereo not drawn), the inhibition was 0%.
`O=C(Cc1cccs1)NCc1ccc(F)cc1`: the inhibition was 0%.
For `CCOc1ccccc1NC(=O)N1C2CCCC1CC(NC(=O)C1CC1)C2` (stereo not drawn) the value was 6%.
Take `O=C(c1ccccc1)N1CCN(CC2CC=CCC2)CC1` (stereo not drawn): the inhibition was 0%.
`COc1ccc(OC)c(NC(=O)CCN2CCC(C)CC2)c1`: the inhibition was 0%.
Under `CNC(=O)Nc1cccc(C(F)(F)F)c1` stands 0%; under `CCOc1ccc(CN2C(=O)c3ccccc3C2C(=O)NCc2cccnc2)cc1` (stereo not drawn), 0%; under `CC(=O)N[C@@H](CS)C(=O)O`, 0%.
For `COCCN(C(=O)CNC(=O)c1ccco1)C(C(=O)NC1CCCCC1)c1cccc(OC)c1` (stereo not drawn) the value was 0%; for `CCCN(CCC)C(=O)C1CCN(c2cc(C)nc3c(-c4ccc(OC)c(OC)c4)c(C)nn23)CC1`, 0%.

The values above are taken from PubChem BioAssay.
